The supplement of paper PMC12645437, “Orthogonal IMiD-Degron Pairs Induce Selective Protein Degradation in Cells” (ACS Chemical Biology, 2025)
Over roughly 8,300 sequences, “log2 fold change of degron read counts, EGFP-low vs EGFP+ sorted cells (limma voom), compound-induced degradation” has its median near -1.1; the highest 2% begin near 3.2. What follows is part of a selection rich in the highest values, with near analogues and random picks from the rest.

B1: 46F_47A_49D_50Q_52G_53A_54Y_55F_67L_, Q9UKT9 (peptide)
chain: FACDQCGAYFTQKGNLLRHIKL
B2: 46F_47L_49S_50V_52G_53H_54Q_55F_67L_, Q9UKT9 (peptide)
chain: FLCSVCGHQFTQKGNLLRHIKL
B3: 46F_47K_49D_50Q_52G_53A_54C_55F_67L_, Q9UKT9 (peptide)
chain: FKCDQCGACFTQKGNLLRHIKL
B4: 46F_47L_49P_50Q_52G_53A_54I_55F_67L_, Q9UKT9 (peptide)
chain: FLCPQCGAIFTQKGNLLRHIKL
B5: 46F_47K_49D_50I_52G_53A_54S_55F_67L_, Q9UKT9 (peptide)
chain: FKCDICGASFTQKGNLLRHIKL
B6: 46F_47A_49D_50V_52G_53A_54Q_55F_67L_, Q9UKT9 (peptide)
chain: FACDVCGAQFTQKGNLLRHIKL
B7: 46F_47A_49E_50I_52G_53A_54V_55F_67L_, Q9UKT9 (peptide)
chain: FACEICGAVFTQKGNLLRHIKL
B8: 46F_47Y_49E_50I_52G_53A_54V_55F_67L_, Q9UKT9 (peptide)
chain: FYCEICGAVFTQKGNLLRHIKL
B9: 46F_47F_49E_50I_52G_53A_54V_55F_67L_, Q9UKT9 (peptide)
chain: FFCEICGAVFTQKGNLLRHIKL
B10: 46F_47T_49E_50I_52G_53A_54V_55F_67L_, Q9UKT9 (peptide)
chain: FTCEICGAVFTQKGNLLRHIKL
B11: 46F_47H_49E_50I_52G_53A_54V_55F_67L_, Q9UKT9 (peptide)
chain: FHCEICGAVFTQKGNLLRHIKL
B12: 46F_47E_49E_50I_52G_53A_54V_55F_67L_, Q9UKT9 (peptide)
chain: FECEICGAVFTQKGNLLRHIKL
B13: 46F_47M_49E_50I_52G_53A_54V_55F_67L_, Q9UKT9 (peptide)
chain: FMCEICGAVFTQKGNLLRHIKL
B14: 46F_47N_49E_50I_52G_53A_54V_55F_67L_, Q9UKT9 (peptide)
chain: FNCEICGAVFTQKGNLLRHIKL
B15: 46F_47W_49E_50I_52G_53A_54V_55F_67L_, Q9UKT9 (peptide)
chain: FWCEICGAVFTQKGNLLRHIKL
B16: 46F_47S_49E_50I_52G_53A_54V_55F_67L_, Q9UKT9 (peptide)
chain: FSCEICGAVFTQKGNLLRHIKL
B17: 46F_47C_49E_50I_52G_53A_54V_55F_67L_, Q9UKT9 (peptide)
chain: FCCEICGAVFTQKGNLLRHIKL
B18: 46F_47G_49E_50I_52G_53A_54V_55F_67L_, Q9UKT9 (peptide)
chain: FGCEICGAVFTQKGNLLRHIKL
B19: 46F_47V_49P_50I_52G_53R_54L_55F_67L_, Q9UKT9 (peptide)
chain: FVCPICGRLFTQKGNLLRHIKL
B20: 46L_47V_49N_50Q_52G_53F_54K_55C_67L_, Q9UKT9 (peptide)
chain: LVCNQCGFKCTQKGNLLRHIKL
B21: 46F_47F_49S_50V_52G_53H_54H_55F_67L_, Q9UKT9 (peptide)
chain: FFCSVCGHHFTQKGNLLRHIKL
B22: 46F_47C_49N_50Q_52G_53H_54N_55F_67L_, Q9UKT9 (peptide)
chain: FCCNQCGHNFTQKGNLLRHIKL
B23: 46F_47H_49P_50V_52G_53A_54M_55F_67L_, Q9UKT9 (peptide)
chain: FHCPVCGAMFTQKGNLLRHIKL
B24: 46F_47Y_49N_50Q_52G_53R_54R_55F_67L_, Q9UKT9 (peptide)
chain: FYCNQCGRRFTQKGNLLRHIKL
B25: 46L_47F_49P_50I_52G_53F_54V_55C_67L_, Q9UKT9 (peptide)
chain: LFCPICGFVCTQKGNLLRHIKL
B26: 46F_47L_49N_50V_52G_53A_54Q_55F_67L_, Q9UKT9 (peptide)
chain: FLCNVCGAQFTQKGNLLRHIKL
B27: 46F_47K_49P_50V_52G_53A_54R_55F_67L_, Q9UKT9 (peptide)
chain: FKCPVCGARFTQKGNLLRHIKL
B28: 46F_47V_49P_50V_52G_53A_54L_55F_67L_, Q9UKT9 (peptide)
chain: FVCPVCGALFTQKGNLLRHIKL
B29: 46F_47L_49P_50V_52G_53A_54R_55F_67L_, Q9UKT9 (peptide)
chain: FLCPVCGARFTQKGNLLRHIKL
B30: 46F_47C_49P_50V_52G_53A_54D_55F_67L_, Q9UKT9 (peptide)
chain: FCCPVCGADFTQKGNLLRHIKL
B31: 46F_47T_49P_50V_52G_53A_54R_55F_67L_, Q9UKT9 (peptide)
chain: FTCPVCGARFTQKGNLLRHIKL
B32: 46F_47Q_49P_50V_52G_53A_54L_55F_67L_, Q9UKT9 (peptide)
chain: FQCPVCGALFTQKGNLLRHIKL
B33: 46F_47Q_49P_50V_52G_53A_54D_55F_67L_, Q9UKT9 (peptide)
chain: FQCPVCGADFTQKGNLLRHIKL
B34: 46F_47R_49P_50V_52G_53A_54R_55F_67L_, Q9UKT9 (peptide)
chain: FRCPVCGARFTQKGNLLRHIKL
B35: 46F_47F_49P_50V_52G_53A_54L_55F_67L_, Q9UKT9 (peptide)
chain: FFCPVCGALFTQKGNLLRHIKL
B36: 46F_47W_49P_50V_52G_53A_54R_55F_67L_, Q9UKT9 (peptide)
chain: FWCPVCGARFTQKGNLLRHIKL
B37: 46F_47G_49P_50V_52G_53A_54R_55F_67L_, Q9UKT9 (peptide)
chain: FGCPVCGARFTQKGNLLRHIKL
B38: 46F_47V_49P_50V_52G_53A_54D_55F_67L_, Q9UKT9 (peptide)
chain: FVCPVCGADFTQKGNLLRHIKL

Target: T1, CRBN, Q96SW2
T1 chain: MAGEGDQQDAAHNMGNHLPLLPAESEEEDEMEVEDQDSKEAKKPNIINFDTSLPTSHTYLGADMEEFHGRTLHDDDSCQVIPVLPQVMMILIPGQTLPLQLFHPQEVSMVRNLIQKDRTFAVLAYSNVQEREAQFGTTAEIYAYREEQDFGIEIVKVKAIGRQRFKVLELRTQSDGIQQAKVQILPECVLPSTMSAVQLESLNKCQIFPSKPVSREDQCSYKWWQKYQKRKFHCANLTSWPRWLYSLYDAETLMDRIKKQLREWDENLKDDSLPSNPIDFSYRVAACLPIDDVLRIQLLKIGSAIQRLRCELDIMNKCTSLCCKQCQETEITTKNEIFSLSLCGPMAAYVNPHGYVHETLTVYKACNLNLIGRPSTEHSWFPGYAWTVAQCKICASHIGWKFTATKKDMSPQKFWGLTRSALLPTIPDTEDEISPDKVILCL
Assay: log2 fold change of degron read counts, EGFP-low vs EGFP+ sorted cells (limma voom), compound-induced degradation; higher = more compound-induced degradation of the degron-EGFP fusion; degrons are variants of IKZF1/3 zinc finger 2; compound dose not given here
Conditions: Jurkat, 18 h

[1] = compound: compound 19 (5-tert-butyl-thalidomide)
[2] = compound: compound 22 (5-morpholino-thalidomide)
[3] = compound: compound 33 (diphenyl IMiD analogue)
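Also: pooled lentiviral library of zinc finger degron-EGFP fusions in mCherry-positive Jurkat cells, FACS-sorted after compound exposure, with degron abundance counted by next-generation sequencing.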

Row | Sequence | log2 fold change of degron read counts [1] | log2 fold change of degron read counts [2] | log2 fold change of degron read counts [3] | log2 fold change of degron read counts (compound: thalidomide)
1 | B1 | -1.75 | -2.34 | -1.85 | -2.43
2 | B2 | -2.83 | -2.7 | -2.54 | -2.76
3 | B3 | -2.75 | -3.31 | -3.66 | -3.24
4 | B4 | -1.63 | -1.54 | -0.716 | -0.881
5 | B5 | -0.288 | -2.66 | -3.19 | -1.69
6 | B6 | 1.75 | -0.392 | -1.04 | -1.67
7 | B7 | 3.29 | 2.39 | 1.27 | 0.606
8 | B8 | 3.66 | 3.6 | 2.79 | 1.07
9 | B9 | 3.46 | 3.76 | 2.2 | 1.64
10 | B10 | 0.417 | 1.97 | 2.08 | 2.64
11 | B11 | 1.69 | 1.65 | 1.31 | 0.109
12 | B12 | -0.462 | -0.764 | 1.98 | 2.39
13 | B13 | -1.1 | -0.16 | 2.5 | 1.37
14 | B14 | 1.15 | -0.231 | 0.00137 | -0.335
15 | B15 | 3.33 | 3.51 | 2.5 | 0.916
16 | B16 | 2.73 | 1.89 | 2.49 | 1.44
17 | B17 | 1.77 | 1.91 | 2.47 | 2.16
18 | B18 | 2.88 | 2.6 | 2.14 | 1.13
19 | B19 | -1.24 | -0.36 | 0.85 | 1.08

Row | Sequence | log2 fold change of degron read counts [1] | log2 fold change of degron read counts [2] | log2 fold change of degron read counts [3] | log2 fold change of degron read counts (compound: thalidomide)
20 | B20 | -2.22 | -2.27 | -2.4 | -0.986
21 | B21 | -2.1 | -2.74 | -2.17 | -1.83
22 | B22 | -2.54 | -3.15 | -2.94 | -2.37
23 | B23 | 1.4 | 1.46 | 1.42 | -0.0518
24 | B24 | -2.62 | -2.54 | -2.6 | -2.29
25 | B25 | 3.02 | 2.99 | 1.66 | 1.45
26 | B26 | -2.31 | -2.24 | -0.00793 | -0.809
27 | B27 | -1.78 | -2.92 | -2.71 | -1.48
28 | B28 | -1.75 | 0.353 | 1.26 | 0.951
29 | B29 | -0.179 | -0.342 | 0.651 | 1.68
30 | B30 | 0.844 | 0.509 | 1.45 | 0.741
31 | B31 | 0.934 | 2.59 | 1.76 | 2.95
32 | B32 | -1.05 | 1.65 | 1.66 | 3.5
33 | B33 | -0.246 | 1.22 | 2.37 | 3.4
34 | B34 | -1.26 | -1.08 | -0.255 | 0.153
35 | B35 | 1.62 | 1.64 | 1.45 | 0.0806
36 | B36 | 2.67 | 3.51 | 1.2 | 1.26
37 | B37 | 3.6 | 2.1 | -0.116 | 1.03
38 | B38 | -0.973 | 0.651 | 1 | 1.76
